# Beta apoptosis – inhibitors of cytokine-induced beta cell apoptosis, primary screen, luminescence; protection from apoptosis, % (no concentration beside the values); AID 435005, 2010; INS-1E cytokine-induced death, ATP luminescence, 48 h; percent of positive-control rescue, neutral wells zero; actives 0.8% (n = 300,000);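 active means Every replicate reaches about 75%, or at least half do and their mean reaches it too, limit read from the data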;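 further: higher means more ATP so stronger rescue from cytokine killing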
# MPTP inh – mitochondrial permeability transition pore inhibitors, primary screen, biochemical, isolated mouse mitochondria, absorbance; actives 1.4% (n = 360,000); Ca2+ swelling absorbance, 30 min; inhibition, % at 10 µM;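 active means inhibition of 50% or more, scaled per plate between neutral and stimulator controls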
# CSC inhib – cancer stem cell viability inhibitors, primary screen, luminescence; inhibition, % at 7.5 µM; cancer stem cell-like cells viability; actives 1.1% (n = 300,000); in the data active means inhibition above about 75%; tested in HMLE shEcad cells
# Mdm2 MdmX PPI – inhibitors of human Mdm2-MdmX association, primary screen, cell-based, luminescence, split luciferase, SaOS-2, uHTS | Protein Mdm4 (Homo sapiens) + E3 ubiquitin-protein ligase Mdm2 (Homo sapiens), … | SaOS-2 split-luciferase Mdm2/MdmX complementation | inhibition, % at 8 µM | actives 3% (n = 330,000) | AID 485346, 2010;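 active means inhibition of at least 50% at 8 µM in the primary screen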
# Calb FLC – C. albicans growth inhibition with fluconazole, primary screen, CaCi-2 strain, Alamar Blue fluorescence | actives 0.57% (n = 300,000) | growth inhibition, % (concentration not given with the values) | C. albicans CaCi-2 (fluconazole-resistant clinical isolate) + fluconazole, 48 h;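 active means growth inhibition above about 58% in most replicates, limit read from the data, passing the limit was not always enough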;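 further: all wells also contain fluconazole at 8 µg/ml as a sub-toxic cotreatment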
# Mdm2-MdmX conf – Mdm2-MdmX complex disruptors, retested hits, confirmation, luminescence, single concentration; shares compounds with Mdm2 MdmX PPI; Mdm2-MdmX binding, luminescent assay; inhibition, % at 8 µM; actives 55% (n = 10,000); AID 489028, 2010; in the data active means inhibition above about 40%
# Full FLuc ctr – full-length luciferase signal inhibition, confirmation, counter-screen for Mdm2/MdmX interaction inhibitor project, cell-based, single concentration, SaOS-2; SaOS-2 full-length luciferase counterscreen, luminescence; inhibition, % at 8 µM; AID 504607, 2011; shares compounds with Mdm2 MdmX PPI; actives 77% (n = 6,200);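 active means mean inhibition at 8 µM reaching about 37%, which flags the compound as non-specific, limit read from the data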;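 further: p53-null SaOS-2 cells with luciferase driven by a doxycycline-inducible promoter; compound on cells about two nights before reading with doxycycline added after day one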
# Hits are given with their value; – = inactive; · = not tested or not shown. A selection: hits, their analogues and other compounds. The true share with any hit is near 4.8%.
SMILES,Beta apoptosis,MPTP inh,CSC inhib,Mdm2 MdmX PPI,Calb FLC,Mdm2-MdmX conf,Full FLuc ctr
COc1ccc(C2=CC(c3ccc(OC)c(OC)c3)c3c(c4ccccc4oc3=O)O2)cc1OC (configuration not stated),–,–,–,55,–,65,66
CCOC(=O)[C@]12Cc3cc(Cl)ccc3[C@H]1N(CC(=O)OC)C(=O)c1ccccc12,·,–,·,·,·,·,·
C=C1C(=O)OC2CCN3CC=C(COC(=O)C(C)(O)C4(CO4)C1C)C23 (configuration not stated),·,–,·,·,·,·,·
COc1ccc(C(SCC(NC(=O)OCc2ccccc2)C(=O)O)c2ccc(OC)cc2)cc1 (configuration not stated),·,–,·,·,·,·,·
COc1ccc(CNCCc2c(C)[nH]c3ccc(OC(F)(F)F)cc23)c(OC)c1,88,–,–,87,–,53,52
CC1(C)C(=O)CCC2C1=CCC1C2CCC2(C)C(O)CCC12 (configuration not stated),·,–,·,·,·,·,·
O=S(=O)(c1cccc(C(F)(F)F)c1)N1Cc2ccccc2-n2nncc2C1,·,–,·,·,·,·,·
CS(=O)(=O)c1ccc(C2=C(CNC(=O)c3nccs3)[C@H]3CC[C@@H](C2)N3Cc2ccco2)cc1,·,–,·,·,·,·,·
CC(=O)OC12COC1CC(O)C1(C)C(=O)C(O)C3=C(C)C(O)CC(O)(C(OC(=O)c4ccccc4)C21)C3(C)C (configuration not stated),·,–,·,·,·,·,·
COc1ccc2c3c1OC1C(=O)CC[C@@]4(O)[C@@H](C2)N(C)CC[C@]314 (some centres not stated),·,–,·,67,·,53,–
COc1cc(CC2(CCc3ccncc3)C(=O)NC(=O)NC2=O)cc(OC)c1OC,·,–,–,–,–,·,·
O=C1/C(=C/c2ccccc2)C[C@@]2(O)[C@H]3Cc4ccc(O)c5c4[C@@]2(CCN3CC2CC2)C1O5 (some centres not stated),·,–,·,100,·,100,51
COc1cccc(NP(=O)(Oc2ccccc2)Oc2ccccc2)c1,–,–,99,58,–,53,37
N#Cc1ccc(NC(=S)N2Cc3ccccc3-n3nncc3C2)cc1,·,–,·,·,·,·,·
COC(=O)C1=C(c2ccc(Cl)c(C(F)(F)F)c2)C[C@@H]2CC[C@H]1N2C(=O)N1CCC(O)(c2ccc(Cl)cc2)CC1,–,–,·,88,·,–,·
Cc1cc(Br)cn2c(CC(=O)N3CCCCC3)c(-c3ccc(F)cc3)nc12,·,–,·,·,·,·,·
C=C(C)CC1(CC)C(=O)NC(=S)NC1=O,·,–,·,·,·,·,·
CC(=O)O[C@@H]1/C=C/[C@](C)(O)C[C@@H](C)C/C=C/[C@H]2[C@@H]3O[C@]3(C)[C@@H](C)[C@H]3[C@H](Cc4ccccc4)NC(=O)[C@@]312,–,–,–,78,–,51,42
CN1CCc2cc(O)cc3c2[C@H]1Cc1ccc(O)c(O)c1-3,–,–,–,–,·,·,·
C[C@@H]1CC[C@@]2(NC1)O[C@H]1C[C@H]3[C@@H]4CC=C5C[C@@H](O)CC[C@]5(C)[C@H]4CC[C@]3(C)[C@H]1[C@@H]2C,–,–,–,58,79,–,·
CC(=O)O[C@@]12CO[C@@H]1C[C@@H](O)[C@@]1(C)C(=O)[C@H](O)C3=C(C)[C@@H](OC(=O)[C@H](O)[C@@H](NC(=O)c4ccccc4)c4ccccc4)C[C@@](O)([C@@H](OC(=O)c4ccccc4)C12)C3(C)C (some centres not stated),–,–,–,51,–,61,48
CCCCCC(=O)N[C@@H](c1ccccc1)[C@@H](O)C(=O)O[C@H]1C[C@@]2(O)[C@@H](OC(=O)c3ccccc3)C3[C@](C)(C(=O)[C@H](O)C(=C1C)C2(C)C)[C@@H](OC1OCC(O)C(O)C1O)C[C@H]1OC[C@@]31OC(C)=O (some centres not stated),–,–,–,57,–,60,52
COc1cc2c(cc1OC)-c1c(OC)c(OC)c(OC)c3ccnc(c13)C2=O,89,·,–,72,–,44,–
COc1ccc2[nH]c(C)c(CCNCc3cc(OC)c(OC)c(OC)c3)c2c1,–,–,–,–,–,·,·
COC(=O)C1=C(c2ccc(Cl)c(C(F)(F)F)c2)C[C@@H]2CC[C@H]1N2C(=O)N1CCCC1,–,–,–,–,·,·,·
SMILES,Beta apoptosis,MPTP inh,CSC inhib,Mdm2 MdmX PPI,Calb FLC,Mdm2-MdmX conf,Full FLuc ctr
COC(=O)C[C@]1(C(=O)OC)CN(C#N)N(c2ccc(Cl)cc2)C12c1ccccc1-c1ccccc12,112,–,–,99,–,–,·
COC(=O)[C@@H]1[C@@H](C(=O)OC)C2(c3ccccc3-c3ccccc32)N(c2ccc(Cl)cc2)N1C#N,–,–,–,101,–,–,·
COc1cccc(NP(=O)(Oc2ccccc2Cl)Oc2ccccc2Cl)c1,–,–,–,–,–,·,·
CC(=O)O[C@@]12CO[C@@H]1C[C@H](OC1OCC(O)C(O)C1O)[C@@]1(C)C(=O)[C@H](O)C3=C(C)[C@@H](OC(=O)[C@H](O)[C@@H](NC(=O)c4ccccc4)c4ccccc4)C[C@@](O)([C@@H](OC(=O)c4ccccc4)C12)C3(C)C (some centres not stated),–,–,–,53,–,–,59
O=C1NC(=O)C(Nc2ccccc2)C(=O)N1,·,–,·,·,·,·,·
CC(=O)O[C@H]1CCC2C3CC[C@H]4[C@@H](O)[C@H](O)CC[C@]4(C)C3CC[C@@]21C (some centres not stated),·,–,·,·,·,·,·
CC12CCC3C(CC=C4CC(O)CCC43C)C1C/C(=C\c1cccc(F)c1)C2=O (configuration not stated),–,–,–,60,–,–,·
S=C(NCCc1ccccc1)N1Cc2cc(N3CCCCC3)ccc2-n2nncc2C1,·,–,·,·,·,·,·
